The values that follow come from PubChem BioAssay (NCI).

This is part of a sample that, as a whole, favours compounds with a hit. Of some 83,000 tested, about 20% had one in any assay.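 Assay: single dose, 48 h. Readout: percent growth (0 = no net growth; negative = cell death). Active: <10.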 Values without a mark were called inactive. The source made the active and inactive calls.

Common to all, as to test: NCI-60 one-dose screen, 48 h (100 = growth as untreated, 0 = no growth, -100 = all killed)
The test system of one assay is NCI-H23 lung. Conditions: 10 µM unless noted.
For another assay, the system named is NCI-H226 lung. Conditions: 10 µM unless noted.
In another assay the test system is NCI-H322M lung. Conditions: 10 µM unless noted.
The test system of a further assay is HOP-62 NSCLC. Conditions: 10 µM unless noted.
In another assay the test system is NCI-H460 lung. Conditions: 10 µM unless noted.
For another assay, the system named is HOP-92 NSCLC. Conditions: 10 µM.
In another assay the test system is NCI-H522 lung. Conditions: 10 µM unless noted.
The test system of a further assay is A549/ATCC NSCLC. Conditions: 10 µM unless noted.
The test system of the next assay is 786-0 renal. Conditions: 10 µM unless noted.
The test system of the next assay is COLO 205 colon. Conditions: 10 µM unless noted.

In the case of `COc1cc(-c2nc(SCCC(C)C)nc(NNC(=O)c3ccncc3)c2C#N)cc(OC)c1OC`, the growth with NCI-H23 lung is 91.2%; with NCI-H226 lung it was 93%; with NCI-H322M lung, 64.6%; with HOP-62 NSCLC, 63.9%; in the assay with NCI-H460 lung it was 105%; with HOP-92 NSCLC it was 32.9%. Further, the growth in the assay with NCI-H522 lung was 27.9%; with A549/ATCC NSCLC, 76.5%; in the assay on 786-0 renal, 32.3%; with COLO 205 colon, 65.9%.
`CC1=CC(=O)C2=C(C)CC(OC(=O)CCc3ccccc3)[C@@H]3[C@H](OC(=O)[C@@H]3C)[C@@H]12` (stereo not given in full): the growth in the assay on NCI-H23 lung was 95.4%; in the assay on NCI-H226 lung, 97.9%; with NCI-H322M lung, 96.8%; with HOP-62 NSCLC it was 102%; in the assay with NCI-H460 lung, 103%; in the assay with HOP-92 NSCLC, 92.6%. Further, the growth in the assay on NCI-H522 lung was 77.4%; in the assay on A549/ATCC NSCLC, 89%; with 786-0 renal, 92.6%; in the assay with COLO 205 colon it was 95.2%.
As to `NC(=O)c1c(NC(=O)c2ccccc2C(F)(F)F)sc2c1CCC(=O)C2`, the growth with NCI-H23 lung is 4.77% (active); in the assay with NCI-H226 lung it was 37.9%; in the assay with NCI-H322M lung, 105%; in the assay on HOP-62 NSCLC it was 93.4%; in the assay on NCI-H460 lung, 58.4%; with HOP-92 NSCLC, -9.74% (active). Besides, the growth is -1.13% (active) with NCI-H522 lung, 94% in the assay with A549/ATCC NSCLC, 37.5% in the assay on 786-0 renal and 38.3% in the assay with COLO 205 colon.
Turning to `Cn1cc(CNc2nc3ccc(OC/C(=C/F)CN)cc3o2)ccc1=O`, the growth was 107% in the assay with NCI-H23 lung; 101% in the assay with NCI-H226 lung; 99.3% in the assay with NCI-H322M lung; 109% with HOP-62 NSCLC; 108% in the assay with NCI-H460 lung; 108% with HOP-92 NSCLC. The growth in the assay with NCI-H522 lung is 99.2%; in the assay on A549/ATCC NSCLC, 108%; with 786-0 renal, 92.4%; in the assay with COLO 205 colon it was 110%.
As to `NS(=O)(=O)c1ccc(Nc2nc(N/N=C/CCc3ccccc3)nc(Nc3ccccc3)n2)cc1`, the growth was 104% in the assay with NCI-H23 lung; 104% with NCI-H226 lung; 108% in the assay on NCI-H322M lung; 108% with HOP-62 NSCLC; 104% with NCI-H460 lung; 97.4% in the assay on HOP-92 NSCLC. Moreover, the growth was 87.1% with NCI-H522 lung, 106% with A549/ATCC NSCLC, 93.6% in the assay on 786-0 renal and 105% in the assay on COLO 205 colon.
On to `Cc1ccc(-c2nnc(SCc3ccc(O)c4ncccc34)n2-c2ccccc2)cc1`, for which the growth in the assay on NCI-H23 lung is 15.6%; in the assay with NCI-H226 lung, 24.4%; with NCI-H322M lung it was 19.6%; in the assay on HOP-62 NSCLC, 10.6%; in the assay with NCI-H460 lung, -15.8% (active); in the assay with HOP-92 NSCLC, -12.5% (active). Besides, the growth in the assay with NCI-H522 lung was -5.09% (active); in the assay on A549/ATCC NSCLC it was 11.3%; in the assay on 786-0 renal, 25%; in the assay with COLO 205 colon, 25.6%.
With `COc1ccc(N2CCN(C3=C(Cl)C(=O)C(C)=C(C)C3=O)CC2)cc1`, the growth is 106% in the assay with NCI-H23 lung; 99.2% in the assay with NCI-H226 lung; 106% with NCI-H322M lung; 91.5% with HOP-62 NSCLC; 104% with NCI-H460 lung; 102% with HOP-92 NSCLC. For the same molecule, the growth in the assay on NCI-H522 lung was 92.3%; in the assay on A549/ATCC NSCLC, 108%; in the assay on 786-0 renal it was 118%; with COLO 205 colon, 125%.
For the molecule `COc1ccc([C@@H]2c3[nH]c4ccccc4c3C[C@H]3C(=O)N(C4CCN(CC5CCCCC5)CC4)CC(=O)N23)c(OC)c1`, the growth with NCI-H23 lung is 93.3%; in the assay with NCI-H226 lung, 74.1%; in the assay on NCI-H322M lung, 90.3%; with HOP-62 NSCLC, 72.9%; in the assay on NCI-H460 lung, 82.5%; with HOP-92 NSCLC, 51.3%. The growth in the assay on NCI-H522 lung was 85.2%; in the assay on A549/ATCC NSCLC, 72.2%; in the assay with 786-0 renal, 70.5%; in the assay with COLO 205 colon it was 51.2%.
In the case of `c1ccc(C(c2nc3ncncc3[nH]2)N2CSc3nc4ncncc4n3C2)cc1` (stereo not given), the growth with NCI-H23 lung was 55%; in the assay with NCI-H226 lung, 56.2%; in the assay on NCI-H322M lung, 64.3%; in the assay on HOP-62 NSCLC, 26.3%; in the assay on NCI-H460 lung, 83.6%; with HOP-92 NSCLC, 64.9%. For the same molecule, the growth in the assay with NCI-H522 lung was 39.8%; in the assay on A549/ATCC NSCLC it was 92.2%; with 786-0 renal, 33.9%; in the assay with COLO 205 colon, 61.8%.
Turning to `O=C(Nc1cccc(C(F)(F)F)c1)c1cc(-c2ccc(F)cc2F)ccc1O`, the growth with NCI-H23 lung was -4.34% (active); with NCI-H226 lung, 9.06% (active); in the assay with NCI-H322M lung, 4.46% (active); in the assay with HOP-62 NSCLC it was 12.8%; in the assay with NCI-H460 lung it was 2.67% (active); in the assay with HOP-92 NSCLC, -26.2% (active). In addition, the growth is -4.56% (active) with NCI-H522 lung, 7.54% (active) in the assay with A549/ATCC NSCLC, 14.9% in the assay with 786-0 renal and 75.5% with COLO 205 colon.
Turning to `NC(N)=Nc1ccc(Oc2cccc(NC(N)=Nc3ccc(I)cc3F)c2)cn1`, the growth was 52.2% in the assay on NCI-H23 lung; 84.3% in the assay with NCI-H226 lung; 53.1% in the assay on NCI-H322M lung; 66.9% in the assay with HOP-62 NSCLC; 40.6% with NCI-H460 lung; -3.49% (active) with HOP-92 NSCLC. The growth is 41.2% with NCI-H522 lung, 57.9% in the assay with A549/ATCC NSCLC, 80.8% with 786-0 renal and 39.7% with COLO 205 colon.
With `CCn1c(SCC(=O)Nc2cccc(C(=O)/C=C/c3ccccc3Cl)c2)nc2ccccc2c1=O`, the growth in the assay with NCI-H23 lung is 69.5%; in the assay with NCI-H226 lung, 81.9%; in the assay on NCI-H322M lung it was 90.5%; in the assay with HOP-62 NSCLC, 93.7%; in the assay on NCI-H460 lung, 95.7%; with HOP-92 NSCLC, 72.7%. Also, the growth in the assay on NCI-H522 lung is 85.3%; in the assay with A549/ATCC NSCLC it was 78.6%; in the assay with 786-0 renal, 95.6%; in the assay with COLO 205 colon, 114%.
